Results on 5 compounds are retold here after PubChem BioAssay AID492960 (National Center for Advancing Translational Sciences (NCATS), 2010).

Results filed as inconclusive are left out. Values without a mark were called inactive. The source made the active and inactive calls. The call rests on the fitted dose curve; in most records, active means well fitted curve in the direction sought with a large enough effect; inconclusive means small, poorly fitted or top-dose-only effect, or effect the other way, or another doubt; inactive means no such curve, though single readings can be large or run the other way.

This test can be described thus: Secondary Assay for lipid storage modulators: HepG2 cell LDSA assay for probe SAR. Conditions: HepG2 lipid droplet BODIPY, laser-scanning cytometry, 18-24 h; series mostly up to 46.1 µM; activity, negative = less lipid: at the top concentration. The source says: NIH Molecular Libraries Probe Production Centers Network [MLPCN] NIH Chemical Genomics Center [NCGC] MLPCN Grant: 1 R03 MH085686-01 Assay Submitter (PI): Beller, Mathias; Max-Planck-Institut fur Biophysikalische Chemie NCGC Assay Overview: Storing lipids as a reservoir for energy or the anabolism of elementary metabolites is a common feature of probably all cells and is conserved from bacteria to humans. The universal cellular lipid storage organelle is the so-called lipid storage droplet (LD). Although ubiquitous, LDs share a simple structure composed of a hydrophobic core that harbors the storage lipids, which is shielded by a droplet-specific phospholipid monolayer to which proteins are attached. The current model of LD biogenesis involves an incorporation of the lipid core into the membrane leaflets of the endoplasmic reticulum (ER) followed by a subsequent budding-like maturation of a LD, which ultimately pinches off. Once released, LD volume can increase by localized lipogenesis or fusion of existing droplet. Storage lipids are re-mobilized enzymatically by lipase activity. Lipase regulation in the adipocyte is heavily studied and involves multiple components including catecholamine signaling, the LD-associated proteins Perilipin and comparative gene identification (CGI-58) and at least two lipases named hormone sensitive lipase (HSL) and adipocyte triglyceride lipase (ATGL). LD regulation outside of the adipocyte is poorly understood and only few components are known. However, there is an urgent need to learn more about ectopic fat depots as mislocalized storage of lipids, for example in the liver or muscle, is an eminent health problem associated with insulin resistance or the metabolic syndrome.
NCGC Assay Protocol Summary: The assay was performed with HepG2 cells, using an oleic acid feeding protocol similar to the S3 assay. We dispensed 4 uL of cells to give 700 cells/well into Greiner bio-one 1,536-well plates (black walled, clear bottom). Triacsin C (Sigma-Aldrich T-4540), an inhibitor of long-chain fatty acyl CoA synthetase that blocks synthesis of triglycerides, was used as a positive control for lipid under-storage using a final concentration of 20 uM. The orexin antagonist, SB408124 - previously identified to stimulate lipid over-storage, was used as a positive control for lipid over-storage using a final concentration of 20 uM. A total of 23 nL of compound solution of different concentrations were transferred to the assay plates using a Kalypsys pin tool equipped with a 1,536-pin array containing 10-nL slotted pins (FP1S10, 0.457-mm diameter, 50.8 mm long; V&P Scientific). One microliter of oleic acid was added (400 uM final concentration), and the plate was lidded with stainless steel rubber gasket lined lids containing pinholes. After 18-24 h incubation at […] and 95% humidity, 4 uL of the dyes BODIPY 493/503 (Molecular Probes) and the Cell Tracker Red CMTPX dye (Molecular Probes) were added to the wells to stain lipid droplets and enumerate cell number, respectively. Fluorescence was detected by excitation of the fluorophores with a 488-nm laser on an Acumen Explorer (TTP Lab Tech). The total intensity in channel 2 (500-530 nm) reflected lipid droplet accumulation. Cells were detected using channel 3 (575-640 nm) with 5-um width and 100-um depth filters. The ratio of the number of objects in PMT channel 2 over the number of objects in PMT channel 3 was also calculated. […]
For `CCC/C=C/C/C=C/C=C/C=N/NN=O`, the Potency is 0.396 µM (active). With `CCOc1ccc(CCNC(=O)c2ccccc2)cc1OCC`, the “activity, negative = less lipid” value is -5.19%. In the case of `CCOC(=O)C1CCN(C(=O)C2(NC(=O)Nc3ccccc3Cl)CCCC2)CC1`, the “activity, negative = less lipid” value was 32.5%. Same read-out and setting: the figure for `CCOc1ccc(CCNC(=O)c2ccc(C(=O)c3ccccc3)cc2)cc1OCC` is 15.6%; for `CCOc1ccc(CCNC(=O)c2ccc(Oc3ccccc3)cc2)cc1OCC` it is 33.8%.
